# In PubChem BioAssay:
# Calls of active or inactive are those of the source. Unless noted, the rule behind the calls is not given here.
# What was measured:
# [1] = A549 cell viability effects, profiling panel, calcein-AM fluorescence, 48 h, basal (AID 1162); details: higher = more signal; note: test concentration not given here
# [2] = adipocyte viability effects, profiling panel, cell-based, 3T3-L1 adipocytes, calcein-AM fluorescence, 48 h, basal (AID 1163); details: 3T3-L1 adipocytes viability, higher = more signal; note: test concentration not given here
# [3] = HepG2 cell viability effects, profiling panel, calcein-AM fluorescence, 48 h, basal (AID 1164); details: higher = more signal; note: test concentration not given here
# [4] = MM1S cell viability effects, profiling panel, calcein-AM fluorescence, 48 h, basal (AID 1165); details: higher = more signal;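 note: viability of MM1S multiple myeloma cells under basal unstimulated conditions; test concentration not given here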
# [5] = basal RPMI8226 viability, no added stimulus, profiling panel, cell-based, calcein-AM fluorescence, 48 h, PK04 Diversity Set (AID 1166); details: RPMI8226 myeloma viability, higher = more signal;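 note: cells grown under basal conditions without added stimulus; test concentration not given here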
# [6] = basal HepG2 mitochondrial membrane potential changes, profiling panel, cell-based, JC-1 fluorescence, 24 h, 100 nL compound (AID 1167); details: higher = more signal; note: test concentration not given here
# [7] = basal 3T3-L1 adipocyte mitochondrial potential changes, profiling panel, cell-based, JC-1 fluorescence, 3T3-L1 adipocytes, 24 h, 100 nL compound (AID 1168); details: JC-1 mitochondrial fluorescence, higher = more signal, called active from +8 up or from −8 down; note: test concentration not given here
# [8] = basal RPMI8226 mitochondrial membrane potential changes, profiling panel, cell-based, JC-1 fluorescence, 24 h, 100 nL compound (AID 1169); details: RPMI8226 myeloma, JC-1 mitochondrial potential fluorescence, higher = more signal; note: test concentration not given here
# [9] = basal MM1S mitochondrial membrane potential changes, profiling panel, cell-based, JC-1 fluorescence, 24 h, 100 nL compound (AID 1170); details: higher = more signal; note: test concentration not given here
# [10] = A549 lung cancer cell viability effects, profiling panel, resazurin fluorescence, 24 h, PK04 Diversity Set (AID 1171); details: higher = more signal, called active from +8 up or from −8 down; note: test concentration not given here
# [11] = HepG2 liver cancer cell viability effects, profiling panel, resazurin fluorescence, 24 h, PK04 Diversity Set (AID 1172); details: higher = more signal; note: test concentration not given here
# [12] = basal S. cerevisiae growth modulation, no modifier, primary screen, OD600, strain BY4716, 24 h, basal condition (AID 1173); details: OD600, 24 h, higher = more signal, called active from +8 up or from −8 down
# [13] = MM1S myeloma cell viability, profiling panel, resazurin fluorescence, basal, 24 h, PK04 Diversity Set (AID 1174); details: higher = more signal, called active from +8 up or from −8 down;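 note: MM1S multiple myeloma cell line; test concentration not given here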
# [14] = target: Dihydroorotate dehydrogenase (quinone), mitochondrial (Plasmodium falciparum (isolate 3D7)) (UniProt Q08210); test: PfDHODH enzyme inhibitors, primary screen, biochemical, C-terminal His tag, absorbance 600 nm (AID 1175); details: DCIP absorbance 600 nm, higher = more signal, called active from +8 up or from −8 down;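 note: recombinant parasite enzyme with a five histidine tag at its C terminus; test concentration not given here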
# [15] = P. aeruginosa biofilm formation inhibitors, primary screen, strain PAO1, LB-PBS medium, absorbance 600 nm (AID 1176); note: test concentration not given here; details: P. aeruginosa PAO1 growth/biofilm, A600, 12 h; higher = more signal
# [16] = S. cerevisiae RM11-1a growth modifiers, primary screen, strain RM11-1a, OD600, basal, 24 h (AID 1177); details: OD600, 24 h, higher = more signal, called active from +8 up or from −8 down;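 note: cultures grown under basal conditions with no added stressor; test concentration not given here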
# [17] = E. coli acrAB mutant growth effects, primary screen, E. coli filamentation inducers, strain DRC39, OD650, 24 h (AID 1178); details: higher = more signal, called active from +8 up or from −8 down;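 note: growth measured as culture turbidity by optical density at 650 nm; test concentration not given here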
# [18] = E. coli acrAB mutant growth effects, primary screen, E. coli filamentation inducers, strain DRC39, OD650, 48 h (AID 1179);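 note: screen aims at cell division blockers that make cells filament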; details: E. coli DRC39 delta-acrAB growth, higher = more signal, called active from +8 up or from −8 down
# [19] = RPMI8226 myeloma cell viability, profiling panel, resazurin fluorescence, basal, 24 h, PK04 Diversity Set (AID 1180); details: higher = more signal;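 note: RPMI8826 multiple myeloma cell line at 5000 cells per well; test concentration not given here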
# [20] = target: E3 ubiquitin-protein ligase XIAP (Homo sapiens) (UniProt P98170); test: XIAP binders, primary screen, biophysical, small-molecule microarray, fluorescence 635 nm (AID 1181); details: small-molecule microarray binding, higher = more signal;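 note: score merges 667 nm emission and signal to noise over triplicate slides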
# E3 ubiquitin-protein ligase XIAP (Homo sapiens), sequence (P98170 whole entry, looked up): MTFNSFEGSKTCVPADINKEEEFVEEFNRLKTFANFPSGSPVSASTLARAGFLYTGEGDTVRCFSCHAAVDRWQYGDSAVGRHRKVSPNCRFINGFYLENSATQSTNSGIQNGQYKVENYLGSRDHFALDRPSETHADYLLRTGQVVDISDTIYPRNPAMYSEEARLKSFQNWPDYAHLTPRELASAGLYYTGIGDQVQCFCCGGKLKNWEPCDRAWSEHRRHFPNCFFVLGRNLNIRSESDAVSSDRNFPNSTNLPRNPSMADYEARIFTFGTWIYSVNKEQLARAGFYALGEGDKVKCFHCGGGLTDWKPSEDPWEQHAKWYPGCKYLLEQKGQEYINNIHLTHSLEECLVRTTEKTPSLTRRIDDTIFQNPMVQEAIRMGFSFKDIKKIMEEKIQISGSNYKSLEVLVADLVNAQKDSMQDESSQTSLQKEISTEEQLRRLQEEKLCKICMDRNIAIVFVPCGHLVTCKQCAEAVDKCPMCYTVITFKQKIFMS
# Dihydroorotate dehydrogenase (quinone), mitochondrial (Plasmodium falciparum (isolate 3D7)), sequence (Q08210 whole entry, looked up): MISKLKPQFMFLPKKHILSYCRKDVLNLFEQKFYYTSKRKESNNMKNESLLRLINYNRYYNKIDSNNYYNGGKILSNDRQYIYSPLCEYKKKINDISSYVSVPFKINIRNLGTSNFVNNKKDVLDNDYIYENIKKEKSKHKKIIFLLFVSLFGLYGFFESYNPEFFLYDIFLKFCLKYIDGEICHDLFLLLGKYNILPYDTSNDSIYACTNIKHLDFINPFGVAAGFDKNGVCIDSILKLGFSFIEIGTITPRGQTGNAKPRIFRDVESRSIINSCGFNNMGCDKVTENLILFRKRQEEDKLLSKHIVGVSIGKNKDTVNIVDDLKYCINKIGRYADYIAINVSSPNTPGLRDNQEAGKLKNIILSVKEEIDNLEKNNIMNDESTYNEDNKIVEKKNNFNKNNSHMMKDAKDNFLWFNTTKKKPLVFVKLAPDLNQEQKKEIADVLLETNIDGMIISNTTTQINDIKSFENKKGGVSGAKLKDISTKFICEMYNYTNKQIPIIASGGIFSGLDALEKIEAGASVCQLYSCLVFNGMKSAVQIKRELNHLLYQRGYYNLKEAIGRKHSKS
SMILES,z-score [1],z-score [2],z-score [3],z-score [4],z-score [5],z-score [6],z-score [7],z-score [8],z-score [9],z-score [10],z-score [11],z-score [12],z-score [13],composite z-score [14],z-score [15],z-score [16],z-score [17],z-score [18],z-score [19],composite z-score [20]
CCCCC(=O)N(Cc1ccccc1F)[C@@H]1CC(C(=O)NCCO)=C[C@H](Oc2c(I)cc(CO)cc2OC)[C@H]1O,-0.435,1.65,-0.765,0.364,-1.7,0.197,-0.916 (inactive),-0.325,-0.0648,-0.873 (inactive),-0.796,-2.51 (inactive),-0.137 (inactive),-1.63 (inactive),-0.447 (inactive),1.65 (inactive),0.754 (inactive),0.266 (inactive),-0.0533,0.344
COCCOC(=O)N1C(=O)[C@@]2(c3cc(C#Cc4ccc(OC)cc4)ccc31)[C@H](c1ccc(OCCO)cc1)N1[C@H](c3ccccc3)[C@H](c3ccccc3)OC(=O)[C@H]1[C@@H]2C(=O)N1CCc2cc(OC)c(OC)cc2C1,0.618,0.979,0.156,0.427,0.959,-0.343,2.92 (inactive),-0.322,-1.24,0.216 (inactive),1.04,2.62 (inactive),1.02 (inactive),-0.0321 (inactive),3.34 (inactive),3.55 (inactive),-0.148 (inactive),0.0574 (inactive),0.928,-0.0476
C#C[C@H]1Oc2ccccc2S(=O)(=O)N2CCC[C@@H]12,-0.308,-0.401,-1.19,0.132,-0.446,-0.777,-0.275 (inactive),-0.18,-0.116,-0.424 (inactive),-0.87,-0.454 (inactive),-0.482 (inactive),0.112 (inactive),-0.0582 (inactive),-0.0887 (inactive),0.0374 (inactive),-0.29 (inactive),-0.652,-0.299
CCOC(=O)N1C(c2ccc(OCCCO)cc2)=NC(C(=O)OC)N1C(=O)OCC (stereo not given),-0.481,0.69,0.21,0.487,0.732,-0.231,0.68 (inactive),-1.24,0.0773,0.352 (inactive),0.33,-0.445 (inactive),0.715 (inactive),-0.294 (inactive),-0.565 (inactive),-1.08 (inactive),0.857 (inactive),1.52 (inactive),0.96,0.0707
[N-]=[N+]=NCc1ccccc1C[C@]1(C(=O)NCC(O)CO)COC(c2ccc(OCCCO)cc2)=N1 (stereo not given in full),-0.226,-0.314,0.0226,-1.02,-1.29,-0.727,-0.491 (inactive),-1.26,-0.714,2.56 (inactive),0.0117,-1.46 (inactive),-2.31 (inactive),0.0291 (inactive),0.19 (inactive),-0.325 (inactive),-0.0949 (inactive),0.0564 (inactive),-0.902,-0.163
COCCOC(=O)N1C(=O)[C@@]2(c3cc(C#CCC(C(=O)OC)C(=O)OC)ccc31)[C@H](c1ccccc1OCCO)N1[C@H](c3ccccc3)[C@H](c3ccccc3)OC(=O)[C@H]1[C@@H]2C(=O)Nc1nc2ccccc2s1,1.7,0.321,1.4,-0.569,-0.922,-2.31,0.844 (inactive),-0.76,-0.578,-0.0543 (inactive),0.513,-0.561 (inactive),0.951 (inactive),-1.19 (inactive),3.41 (inactive),-0.929 (inactive),1.28 (inactive),1.76 (inactive),0.599,-0.0785
COC(=O)[C@@]1(Cc2ccc(OC)cc2)[C@H]2c3cc(C(=O)N(C)C)n(CCSCCO)c3C[C@H]2CN1C(=O)c1ccccc1,-0.46,-0.774,0.595,-2.12,-0.254,1.47,-0.358 (inactive),0.179,-1.07,-0.494 (inactive),0.123,0.32 (inactive),-0.415 (inactive),-0.669 (inactive),0.852 (inactive),-0.459 (inactive),0.219 (inactive),-0.143 (inactive),-0.409,-0.0062
C=CCC(OC(C)=O)[C@@H]1[C@@H](N(Cc2ccc(-c3ccccc3)cc2)C(=O)c2ccc(C)cc2)c2cc(OCCCO)ccc2N1C(=O)Cc1ccc(OC)cc1 (stereo not given in full),0.837,0.705,2.23,0.711,0.815,4.08,-0.172 (inactive),0.768,-0.496,0.267 (inactive),0.989,-0.397 (inactive),1.02 (inactive),-1.17 (inactive),-0.312 (inactive),-1.65 (inactive),-0.104 (inactive),0.393 (inactive),0.72,-0.165
C=CC[C@]1(C(=O)NCCN2CCOCC2)N=C(c2ccc(OCCCO)cc2)O[C@H]1c1ccccc1N=[N+]=[N-],0.0657,0.572,0.353,-1.05,-0.766,1.03,1.98 (inactive),-0.701,0.472,0.0624 (inactive),-0.153,-1.51 (inactive),0.0032 (inactive),0.918 (inactive),-0.251 (inactive),0.393 (inactive),2.29 (inactive),0.746 (inactive),-0.414,0.113
COc1ccc([Si](C)(C)[C@@H]2[C@@H](CCO)O[C@]3(C(=O)N(Cc4cccc(N5CCCCC5=O)c4)c4ccccc43)[C@H]2C)cc1,-0.86,0.161,-1.7,-2.75,-1.65,-1.94,0.128 (inactive),-1.02,-1.43,-0.55 (inactive),-0.994,0.697 (inactive),-1.93 (inactive),-1.75 (inactive),0.225 (inactive),5.19 (inactive),0.318 (inactive),0.244 (inactive),-0.439,0.0623
COCCOC(=O)N1C(=O)[C@@]2(c3cc(C#CC4=CCCCC4)ccc31)[C@H](C(=O)N1CCN(c3ncccn3)CC1)[C@H]1C(=O)O[C@H](c3ccccc3)[C@H](c3ccccc3)N1[C@@H]2c1ccc(OCCO)cc1,-0.167,0.937,-0.247,-1.05,-0.812,-0.203,1.59 (inactive),-0.606,-0.822,0.532 (inactive),0.156,1.31 (inactive),0.162 (inactive),-0.204 (inactive),3.13 (inactive),1.69 (inactive),0.208 (inactive),-0.564 (inactive),-0.147,-0.0389
O=C(NCC(O)CO)[C@@]1(Cc2ccccc2)N=C(c2ccc(OCCCO)cc2)O[C@H]1c1ccccc1 (stereo not given in full),-0.125,1.2,-0.266,-1.93,-0.0748,0.4,0.366 (inactive),-0.392,-0.223,0.564 (inactive),0.531,-2.2 (inactive),0.583 (inactive),-0.507 (inactive),0.41 (inactive),-0.547 (inactive),2.7 (inactive),0.249 (inactive),0.391,0.221
CCCCN1CC=CC23O[C@@H]4C=CCCOC(=O)C4[C@H]2C(=O)N(CCCO)[C@@H]3C1=O (stereo not given in full),0.146,1.53,-0.365,0.438,-0.913,-0.798,-0.562 (inactive),-0.781,-0.148,-0.834 (inactive),-0.341,-1.09 (inactive),-0.404 (inactive),-3.94 (inactive),-0.565 (inactive),0.0943 (inactive),-1.54 (inactive),-1.34 (inactive),-0.937,0.268
CCN(CC)c1ccc(N2CC=CC34O[C@@H]5/C=C\CCCOC(=O)C5[C@H]3C(=O)N(CCCO)[C@@H]4C2=O)cc1 (stereo not given in full),-0.13,0.275,0.616,0.794,-0.0911,0.472,-0.546 (inactive),-0.0632,0.918,0.876 (inactive),0.434,0.993 (inactive),0.481 (inactive),-0.423 (inactive),0.053 (inactive),-0.767 (inactive),-0.438 (inactive),-0.322 (inactive),0.566,0.559
COCCOC(=O)N1C(=O)[C@@]2(c3cc(C#Cc4ccc(OC)cc4)ccc31)[C@H](C(N)=O)[C@H]1C(=O)O[C@H](c3ccccc3)[C@H](c3ccccc3)N1[C@@H]2c1ccc(O)cc1,0.363,0.632,-0.905,0.152,-2.22,-0.933,0.454 (inactive),-0.677,-0.317,0.179 (inactive),-0.0716,-0.823 (inactive),0.277 (inactive),-0.265 (inactive),0.886 (inactive),-0.0047 (inactive),-0.102 (inactive),0.236 (inactive),-0.394,0.0849
COC(=O)[C@@]1(Cc2ccc(F)cc2)[C@H]2c3cc(C(=O)N4CCCC4)n(CCc4ccc(OC)c(Br)c4)c3C[C@H]2CN1C(=O)c1ccccc1,-1.58,-0.483,-2.5,-1.66,-4.69,0.275,-0.317 (inactive),-0.626,-2.09,-2.3 (inactive),-1.25,0.836 (inactive),-2.83 (inactive),-0.163 (inactive),1.07 (inactive),0.264 (inactive),-0.588 (inactive),0.123 (inactive),-4.16,0.183
COCCOC(=O)N1C(=O)[C@@]2(c3cc(C#CC4=CCCCC4)ccc31)[C@H](c1ccc(OCCO)cc1)N1[C@H](c3ccccc3)[C@H](c3ccccc3)OC(=O)[C@H]1[C@@H]2C(=O)Nc1nc2ccccc2s1,0.642,0.0841,-0.153,-0.381,-0.259,-2.79,-0.216 (inactive),-0.932,-1.63,-0.057 (inactive),1.16,1.65 (inactive),-0.396 (inactive),0.123 (inactive),3.34 (inactive),2.68 (inactive),-0.169 (inactive),0.422 (inactive),0.584,0.061
